Results: article PMC7862700, “An all-to-all approach to the identification of sequence-specific readers for epigenetic DNA modifications on cytosine”

Key:
Assay in all cases: DAPPL (digital affinity profiling via proximity ligation, sequencing); 10 mM Tris-HCl pH 7.5, 50 mM NaCl, 1 mM DTT, 4% glycerol, room temperature, 30 min; GST-TFs on glutathione beads, 16-mer random dsDNA library, 0.1% formaldehyde crosslink after washing; high values mean tight binding
FEV = biological target: T1, FEV (Homo sapiens, UniProt Q99581 1-238); conditions: protein: recombinant; tags: N-terminal GST; dsDNA, one strand shown
T1 sequence: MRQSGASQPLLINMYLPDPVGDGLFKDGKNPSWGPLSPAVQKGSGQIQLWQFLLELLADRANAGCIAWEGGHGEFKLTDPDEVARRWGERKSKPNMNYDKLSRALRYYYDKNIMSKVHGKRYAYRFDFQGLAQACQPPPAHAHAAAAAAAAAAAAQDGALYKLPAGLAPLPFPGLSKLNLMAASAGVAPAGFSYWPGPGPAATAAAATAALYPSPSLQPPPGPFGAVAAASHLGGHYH
Procedure, shortened: (§1)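 Pools of DNA-barcoded human transcription factors, expressed in yeast as GST fusions on glutathione beads and combined with a tag-only sample, were incubated with 200 nmole of a 16-mer random double-stranded DNA library. Incubation took 30 min at room temperature in Tris/NaCl/DTT/glycerol buffer and was followed by washing, 0.1% formaldehyde crosslinking, proximity ligation (BsaI/T4 ligase, 1 h, 37 °C), PCR amplification and sequencing on an Illumina NextSeq500. Binding signal is the ratio of a hexamer's read frequency for a factor to its frequency for the tag-only sample.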

ETV5 = ETV5 (Homo sapiens, UniProt P41161 1-510); conditions: protein: recombinant; tags: N-terminal GST; dsDNA, one strand shown
Procedure, shortened: as §1

HSF1 = HSF1 (Homo sapiens, UniProt Q00613 1-529); conditions: protein: recombinant; tags: N-terminal GST; chain copies: 3; dsDNA, one strand shown
Procedure, shortened: as §1

SPIC = biological target: T2, SPIC (Homo sapiens, UniProt Q8N5J4 1-248); conditions: protein: recombinant; tags: N-terminal GST; dsDNA, one strand shown
T2 sequence: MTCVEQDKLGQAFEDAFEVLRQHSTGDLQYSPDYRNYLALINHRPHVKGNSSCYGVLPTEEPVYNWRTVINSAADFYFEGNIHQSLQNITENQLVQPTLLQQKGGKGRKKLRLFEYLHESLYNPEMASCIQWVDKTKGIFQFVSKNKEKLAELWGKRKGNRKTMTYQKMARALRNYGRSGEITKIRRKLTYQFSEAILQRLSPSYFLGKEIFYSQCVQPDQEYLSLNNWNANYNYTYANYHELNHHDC
Procedure, shortened: as §1

ELF4 = ELF4 (Homo sapiens, UniProt Q99607 1-663); conditions: protein: recombinant; tags: N-terminal GST; dsDNA, one strand shown
Procedure, shortened: as §1

ELK4 = biological target: T3, ELK4 (Homo sapiens, UniProt P28324-2 1-405); conditions: protein: recombinant; tags: N-terminal GST; dsDNA, one strand shown
T3 sequence: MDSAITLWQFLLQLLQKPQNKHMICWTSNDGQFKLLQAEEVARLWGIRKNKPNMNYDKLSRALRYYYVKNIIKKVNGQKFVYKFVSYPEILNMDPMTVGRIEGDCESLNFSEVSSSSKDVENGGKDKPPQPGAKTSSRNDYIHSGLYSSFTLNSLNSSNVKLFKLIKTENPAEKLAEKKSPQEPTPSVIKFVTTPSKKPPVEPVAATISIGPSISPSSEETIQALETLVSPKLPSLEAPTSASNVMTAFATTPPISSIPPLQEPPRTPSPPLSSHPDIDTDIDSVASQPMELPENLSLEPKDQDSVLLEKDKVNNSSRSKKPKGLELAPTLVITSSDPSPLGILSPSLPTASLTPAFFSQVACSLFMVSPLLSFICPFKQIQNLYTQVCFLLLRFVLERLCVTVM
Procedure, shortened: as §1

ETV2 = biological target: T4, ETV2 (Homo sapiens, UniProt O00321 1-342); conditions: protein: recombinant; tags: N-terminal GST; dsDNA, one strand shown
T4 sequence: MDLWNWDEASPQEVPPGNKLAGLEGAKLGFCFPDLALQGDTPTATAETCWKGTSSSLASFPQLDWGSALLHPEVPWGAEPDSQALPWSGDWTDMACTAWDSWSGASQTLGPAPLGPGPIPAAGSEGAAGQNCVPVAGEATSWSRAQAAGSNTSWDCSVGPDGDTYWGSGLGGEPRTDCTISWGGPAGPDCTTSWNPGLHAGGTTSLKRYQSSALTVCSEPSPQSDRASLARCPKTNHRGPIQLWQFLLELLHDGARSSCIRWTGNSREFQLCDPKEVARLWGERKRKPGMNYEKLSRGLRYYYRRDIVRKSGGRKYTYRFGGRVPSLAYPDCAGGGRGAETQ
Procedure, shortened: as §1

ELF3 = biological target: T5, ELF3 (Homo sapiens, UniProt P78545 1-371); conditions: protein: recombinant; tags: N-terminal GST; dsDNA, one strand shown
T5 sequence: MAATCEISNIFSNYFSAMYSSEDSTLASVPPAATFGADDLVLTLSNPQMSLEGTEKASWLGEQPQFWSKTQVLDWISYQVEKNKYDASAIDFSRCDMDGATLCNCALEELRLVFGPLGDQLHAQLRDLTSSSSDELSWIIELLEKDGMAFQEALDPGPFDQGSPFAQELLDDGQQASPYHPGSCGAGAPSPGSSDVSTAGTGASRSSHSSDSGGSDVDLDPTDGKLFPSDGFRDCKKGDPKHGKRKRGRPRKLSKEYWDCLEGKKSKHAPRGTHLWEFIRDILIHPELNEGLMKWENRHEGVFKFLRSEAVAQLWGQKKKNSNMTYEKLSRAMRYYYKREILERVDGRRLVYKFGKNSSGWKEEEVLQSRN
Procedure, shortened: as §1

CRX = CRX (Homo sapiens, UniProt O43186 1-299); conditions: protein: recombinant; tags: N-terminal GST; dsDNA, one strand shown
Procedure, shortened: as §1

ETV1 = ETV1 (Homo sapiens, UniProt P50549 1-477); conditions: protein: recombinant; tags: N-terminal GST; dsDNA, one strand shown
Procedure, shortened: as §1

ERF = biological target: T6, ERF (Homo sapiens, UniProt P50548 1-548); conditions: protein: recombinant; tags: N-terminal GST; dsDNA, one strand shown
T6 sequence: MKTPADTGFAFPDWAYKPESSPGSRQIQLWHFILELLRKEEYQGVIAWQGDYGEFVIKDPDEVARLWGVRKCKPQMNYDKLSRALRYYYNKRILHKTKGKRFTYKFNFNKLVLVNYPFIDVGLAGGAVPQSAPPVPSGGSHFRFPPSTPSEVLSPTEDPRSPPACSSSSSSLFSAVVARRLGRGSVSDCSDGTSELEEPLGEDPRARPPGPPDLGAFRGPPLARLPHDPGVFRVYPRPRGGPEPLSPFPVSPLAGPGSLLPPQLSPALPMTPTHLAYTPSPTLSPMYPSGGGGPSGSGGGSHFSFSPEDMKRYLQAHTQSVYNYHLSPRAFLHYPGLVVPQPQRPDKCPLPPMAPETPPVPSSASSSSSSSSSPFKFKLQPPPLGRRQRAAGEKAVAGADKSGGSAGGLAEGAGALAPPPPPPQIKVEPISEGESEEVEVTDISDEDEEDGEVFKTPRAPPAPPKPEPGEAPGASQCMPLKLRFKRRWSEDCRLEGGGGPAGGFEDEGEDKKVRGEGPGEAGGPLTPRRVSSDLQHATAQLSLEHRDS
Procedure, shortened: as §1

ETV3L = biological target: T7, ETV3L (Homo sapiens, UniProt Q6ZN32 1-361); conditions: protein: recombinant; tags: N-terminal GST; dsDNA, one strand shown
T7 sequence: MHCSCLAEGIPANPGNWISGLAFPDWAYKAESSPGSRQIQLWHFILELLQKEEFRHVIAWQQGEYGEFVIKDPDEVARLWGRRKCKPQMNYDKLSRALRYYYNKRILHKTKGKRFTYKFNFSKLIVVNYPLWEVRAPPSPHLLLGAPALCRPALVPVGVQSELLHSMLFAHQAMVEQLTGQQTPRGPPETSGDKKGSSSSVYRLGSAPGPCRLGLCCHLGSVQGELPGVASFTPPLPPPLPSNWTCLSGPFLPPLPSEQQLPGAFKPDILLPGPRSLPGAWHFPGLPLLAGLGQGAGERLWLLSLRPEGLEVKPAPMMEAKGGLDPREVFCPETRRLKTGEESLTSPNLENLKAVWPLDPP
Procedure, shortened: as §1

ETS2 = biological target: T8, ETS2 (Homo sapiens, UniProt P15036 1-469); conditions: protein: recombinant; tags: N-terminal GST; dsDNA, one strand shown
T8 sequence: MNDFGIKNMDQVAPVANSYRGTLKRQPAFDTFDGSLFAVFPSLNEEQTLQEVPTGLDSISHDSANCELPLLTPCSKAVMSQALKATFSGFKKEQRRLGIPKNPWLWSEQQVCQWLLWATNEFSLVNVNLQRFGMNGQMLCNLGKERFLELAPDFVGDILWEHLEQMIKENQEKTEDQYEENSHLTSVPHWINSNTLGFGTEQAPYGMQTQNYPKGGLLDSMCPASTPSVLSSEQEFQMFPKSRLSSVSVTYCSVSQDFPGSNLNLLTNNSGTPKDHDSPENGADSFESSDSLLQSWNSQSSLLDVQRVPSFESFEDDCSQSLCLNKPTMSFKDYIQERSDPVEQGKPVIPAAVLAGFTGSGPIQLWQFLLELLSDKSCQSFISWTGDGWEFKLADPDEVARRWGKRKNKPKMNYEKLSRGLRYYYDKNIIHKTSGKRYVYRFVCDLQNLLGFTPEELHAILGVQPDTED
Procedure, shortened: as §1

SPDEF = biological target: T9, SPDEF (Homo sapiens, UniProt O95238 1-335); conditions: protein: recombinant; tags: N-terminal GST; dsDNA, one strand shown
T9 sequence: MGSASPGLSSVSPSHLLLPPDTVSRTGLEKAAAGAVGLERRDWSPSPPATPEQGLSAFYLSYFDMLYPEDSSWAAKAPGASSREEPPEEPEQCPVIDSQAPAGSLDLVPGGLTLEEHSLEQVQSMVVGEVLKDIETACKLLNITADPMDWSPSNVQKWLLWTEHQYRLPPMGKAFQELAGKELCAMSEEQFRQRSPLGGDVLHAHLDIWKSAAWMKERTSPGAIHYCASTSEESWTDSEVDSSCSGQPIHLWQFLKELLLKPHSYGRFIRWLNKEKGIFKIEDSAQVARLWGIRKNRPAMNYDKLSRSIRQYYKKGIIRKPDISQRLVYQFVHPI
Procedure, shortened: as §1

ETV7 = biological target: T10, ETV7 (Homo sapiens, UniProt Q9Y603 1-341); conditions: protein: recombinant; tags: N-terminal GST; dsDNA, one strand shown
T10 sequence: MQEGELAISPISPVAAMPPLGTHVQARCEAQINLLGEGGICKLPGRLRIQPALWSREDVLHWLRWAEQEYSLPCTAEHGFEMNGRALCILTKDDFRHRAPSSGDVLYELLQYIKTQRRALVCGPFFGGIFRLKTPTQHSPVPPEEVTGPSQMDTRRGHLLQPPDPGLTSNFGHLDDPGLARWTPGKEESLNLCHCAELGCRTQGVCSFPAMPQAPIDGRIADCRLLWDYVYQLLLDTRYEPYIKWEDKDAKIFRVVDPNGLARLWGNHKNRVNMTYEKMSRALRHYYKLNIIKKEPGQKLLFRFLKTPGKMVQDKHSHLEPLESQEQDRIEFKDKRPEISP
Procedure, shortened: as §1

ELF5 = biological target: T11, ELF5 (Homo sapiens, UniProt Q9UKW6-2 1-255); conditions: protein: recombinant; tags: N-terminal GST; dsDNA, one strand shown
T11 sequence: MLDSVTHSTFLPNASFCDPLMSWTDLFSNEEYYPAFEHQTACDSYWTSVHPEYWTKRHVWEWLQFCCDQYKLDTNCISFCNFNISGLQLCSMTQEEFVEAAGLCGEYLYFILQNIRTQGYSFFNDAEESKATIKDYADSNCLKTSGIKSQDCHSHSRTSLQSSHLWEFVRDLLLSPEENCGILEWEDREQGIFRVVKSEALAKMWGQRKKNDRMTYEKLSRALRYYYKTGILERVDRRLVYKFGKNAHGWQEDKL
Procedure, shortened: as §1

ETV3 = biological target: T12, ETV3 (Homo sapiens, UniProt P41162-2 1-143); conditions: protein: recombinant; tags: N-terminal GST; dsDNA, one strand shown
T12 sequence: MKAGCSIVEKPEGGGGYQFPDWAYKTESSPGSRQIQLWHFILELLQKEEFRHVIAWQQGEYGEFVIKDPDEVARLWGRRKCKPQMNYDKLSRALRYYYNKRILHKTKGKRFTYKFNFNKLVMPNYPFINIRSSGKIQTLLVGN
Procedure, shortened: as §1

ETV6 = ETV6 (Homo sapiens, UniProt P41212 1-452); conditions: protein: recombinant; tags: N-terminal GST; dsDNA, one strand shown
Procedure, shortened: as §1

Chain of HSF1 (Q00613 whole entry): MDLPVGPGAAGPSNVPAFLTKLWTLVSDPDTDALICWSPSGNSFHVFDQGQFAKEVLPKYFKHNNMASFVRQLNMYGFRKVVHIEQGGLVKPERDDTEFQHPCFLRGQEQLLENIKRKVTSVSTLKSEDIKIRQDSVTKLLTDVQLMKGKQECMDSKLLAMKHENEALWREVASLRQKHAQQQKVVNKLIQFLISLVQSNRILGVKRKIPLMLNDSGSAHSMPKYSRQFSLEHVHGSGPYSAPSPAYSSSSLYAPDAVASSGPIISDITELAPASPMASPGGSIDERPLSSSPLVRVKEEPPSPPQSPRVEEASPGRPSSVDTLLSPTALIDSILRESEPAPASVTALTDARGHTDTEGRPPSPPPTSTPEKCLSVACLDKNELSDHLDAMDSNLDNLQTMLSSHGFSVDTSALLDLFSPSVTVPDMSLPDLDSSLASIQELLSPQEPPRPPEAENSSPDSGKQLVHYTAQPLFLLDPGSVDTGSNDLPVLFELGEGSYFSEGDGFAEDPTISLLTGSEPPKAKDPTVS
Chain of ETV6 (P41212 whole entry): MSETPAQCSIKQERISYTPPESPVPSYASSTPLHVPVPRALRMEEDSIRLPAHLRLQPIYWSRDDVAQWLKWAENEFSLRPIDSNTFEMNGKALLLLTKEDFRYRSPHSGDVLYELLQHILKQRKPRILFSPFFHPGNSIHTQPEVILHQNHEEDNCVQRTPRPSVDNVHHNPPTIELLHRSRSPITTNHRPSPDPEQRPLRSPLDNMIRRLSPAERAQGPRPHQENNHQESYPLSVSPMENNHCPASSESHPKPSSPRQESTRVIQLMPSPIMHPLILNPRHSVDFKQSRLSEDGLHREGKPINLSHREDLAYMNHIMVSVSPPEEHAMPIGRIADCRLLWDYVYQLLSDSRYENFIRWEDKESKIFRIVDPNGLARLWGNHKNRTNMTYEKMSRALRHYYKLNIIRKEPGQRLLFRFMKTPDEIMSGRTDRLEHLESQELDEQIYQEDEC
Chain of ETV5 (P41161 whole entry): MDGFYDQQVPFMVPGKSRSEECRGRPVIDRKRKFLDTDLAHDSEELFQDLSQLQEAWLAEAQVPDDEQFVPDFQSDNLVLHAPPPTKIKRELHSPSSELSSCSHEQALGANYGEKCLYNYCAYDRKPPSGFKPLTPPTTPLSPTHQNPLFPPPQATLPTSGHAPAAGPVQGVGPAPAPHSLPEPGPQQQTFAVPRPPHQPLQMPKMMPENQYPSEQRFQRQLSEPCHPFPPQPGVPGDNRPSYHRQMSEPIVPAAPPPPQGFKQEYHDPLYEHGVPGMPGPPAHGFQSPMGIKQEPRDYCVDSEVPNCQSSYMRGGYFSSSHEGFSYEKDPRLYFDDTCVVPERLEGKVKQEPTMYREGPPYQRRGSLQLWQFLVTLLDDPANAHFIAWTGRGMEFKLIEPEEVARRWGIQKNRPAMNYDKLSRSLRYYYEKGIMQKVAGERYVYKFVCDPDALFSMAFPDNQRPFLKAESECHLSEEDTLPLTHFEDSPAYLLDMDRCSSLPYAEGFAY
Chain of ELF4 (Q99607 whole entry): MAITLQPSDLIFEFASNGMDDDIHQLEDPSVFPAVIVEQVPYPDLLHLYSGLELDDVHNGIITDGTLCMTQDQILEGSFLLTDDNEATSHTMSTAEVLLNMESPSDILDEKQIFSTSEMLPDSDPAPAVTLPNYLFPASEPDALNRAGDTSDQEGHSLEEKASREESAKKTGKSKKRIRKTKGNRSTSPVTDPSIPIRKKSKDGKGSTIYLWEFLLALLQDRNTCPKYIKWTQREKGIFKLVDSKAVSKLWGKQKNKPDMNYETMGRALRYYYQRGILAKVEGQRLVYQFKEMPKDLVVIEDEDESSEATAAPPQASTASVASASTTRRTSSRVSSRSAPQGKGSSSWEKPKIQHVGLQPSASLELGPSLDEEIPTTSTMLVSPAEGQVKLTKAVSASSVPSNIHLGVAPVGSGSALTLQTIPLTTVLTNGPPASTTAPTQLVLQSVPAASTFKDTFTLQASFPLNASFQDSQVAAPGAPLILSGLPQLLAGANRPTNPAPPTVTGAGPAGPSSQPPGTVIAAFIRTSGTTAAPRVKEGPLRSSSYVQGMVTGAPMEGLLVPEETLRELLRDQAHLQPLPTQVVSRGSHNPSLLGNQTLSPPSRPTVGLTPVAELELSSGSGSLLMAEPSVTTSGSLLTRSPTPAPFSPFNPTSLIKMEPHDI
Chain of CRX (O43186 whole entry): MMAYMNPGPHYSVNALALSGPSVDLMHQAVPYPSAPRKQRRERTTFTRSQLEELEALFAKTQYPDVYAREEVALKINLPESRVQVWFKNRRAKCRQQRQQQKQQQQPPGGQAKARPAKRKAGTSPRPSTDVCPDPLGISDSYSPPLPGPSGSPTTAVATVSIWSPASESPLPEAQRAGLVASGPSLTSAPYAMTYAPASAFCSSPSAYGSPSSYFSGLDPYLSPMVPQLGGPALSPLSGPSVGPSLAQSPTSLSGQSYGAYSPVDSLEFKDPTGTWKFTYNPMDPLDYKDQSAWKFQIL
Chain of ETV1 (P50549 whole entry): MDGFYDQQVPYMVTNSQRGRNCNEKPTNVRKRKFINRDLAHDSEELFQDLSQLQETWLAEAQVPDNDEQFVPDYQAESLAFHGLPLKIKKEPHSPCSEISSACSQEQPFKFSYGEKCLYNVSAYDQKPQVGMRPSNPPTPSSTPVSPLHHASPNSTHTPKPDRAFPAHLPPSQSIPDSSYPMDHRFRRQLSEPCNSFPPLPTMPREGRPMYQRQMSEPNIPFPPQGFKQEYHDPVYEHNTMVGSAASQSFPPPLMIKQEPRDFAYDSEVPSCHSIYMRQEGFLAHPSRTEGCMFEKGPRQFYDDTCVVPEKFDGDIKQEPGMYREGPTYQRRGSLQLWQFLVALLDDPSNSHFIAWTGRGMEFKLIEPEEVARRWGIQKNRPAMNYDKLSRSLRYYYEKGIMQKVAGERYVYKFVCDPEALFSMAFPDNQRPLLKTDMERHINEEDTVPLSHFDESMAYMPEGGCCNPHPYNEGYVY

TATGCC
binding signal (FEV): 1.13 fold enrichment (6-mer frequency, TF over GST control)
binding signal (ETV5): 1.18 fold enrichment (6-mer frequency, TF over GST control)
binding signal (HSF1): 1.06 fold enrichment (6-mer frequency, TF over GST control)
binding signal (SPIC): 1.28 fold enrichment (6-mer frequency, TF over GST control)
binding signal (ELF4): 1.15 fold enrichment (6-mer frequency, TF over GST control)
binding signal (ELK4): 1.17 fold enrichment (6-mer frequency, TF over GST control)
binding signal (ETV2): 1.05 fold enrichment (6-mer frequency, TF over GST control)
binding signal (ELF3): 1.01 fold enrichment (6-mer frequency, TF over GST control)
binding signal (CRX): 1.18 fold enrichment (6-mer frequency, TF over GST control)
binding signal (ETV1): 1.28 fold enrichment (6-mer frequency, TF over GST control)
binding signal (ERF): 1.16 fold enrichment (6-mer frequency, TF over GST control)
binding signal (ETV3L): 1.12 fold enrichment (6-mer frequency, TF over GST control)
binding signal (ETS2): 1.21 fold enrichment (6-mer frequency, TF over GST control)
binding signal (SPDEF): 1.23 fold enrichment (6-mer frequency, TF over GST control)
binding signal (ETV7): 1.19 fold enrichment (6-mer frequency, TF over GST control)
binding signal (ELF5): 1.14 fold enrichment (6-mer frequency, TF over GST control)
binding signal (ETV3): 1.17 fold enrichment (6-mer frequency, TF over GST control)
binding signal (ETV6): 1.22 fold enrichment (6-mer frequency, TF over GST control)
